# Experimental data taken from PubChem BioAssay (NCI).
# Compounds without any hit were thinned out: in the full panel of roughly 79,000, 15% have a hit. Unmarked numbers belong to inactive results. Calls of active or inactive are those of the source. Cut-off read from the data, not from the text of the source: active = growth inhibition above about 70%; inactive = the rest.
# Legend:
# [1] = NCI Yeast Anticancer Drug Screen. Data for the rad50 strain (AID 155);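 note: 0% = growth of vehicle-only cultures of the same strain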; details: S. cerevisiae rad50 strain growth inhibition; at 50.0 µM; active compounds read high
# Summary of the method: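 Inhibition values express reduced yeast growth in compound-treated cultures relative to vehicle-treated controls.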
# [2] = NCI Yeast Anticancer Drug Screen. Data for the mec2-1 strain (AID 157); details: S. cerevisiae mec2-1 strain, at 50.0 µM, active compounds read high
# Summary of the method: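 Cells of the genetically defined mec2-1 yeast strain are incubated with test compound. Inhibition of growth is calculated against vehicle-treated controls.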
# [3] = NCI Yeast Anticancer Drug Screen. Data for the sgs1 mgt1 strain (AID 161);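 note: 0% = growth of cultures given vehicle only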; details: S. cerevisiae sgs1 mgt1 strain, at 50.0 µM, active compounds read high
# Summary of the method: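 Inhibition of yeast growth, normalised to vehicle-treated controls, is reported for a strain bearing genetic alterations in DNA damage repair.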
# [4] = NCI Yeast Anticancer Drug Screen. Data for the cln2 rad14 strain (AID 165);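 note: 0% = growth equal to vehicle treated cultures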; details: S. cerevisiae cln2 rad14 strain, at 50.0 µM, active compounds read high
# Summary of the method: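 The screen exposed genetically defined yeast (cln2 rad14) to test compounds and scored growth inhibition relative to vehicle-treated controls.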
# [5] = NCI Yeast Anticancer Drug Screen. Data for the bub3 strain (AID 167); details: S. cerevisiae bub3 mutant strain, at 50.0 µM, active compounds read high
# Summary of the method: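 Steps: expose the mutant yeast strain to compound; grow alongside vehicle-treated cultures; measure growth; express inhibition against the vehicle cultures.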
# [6] = NCI Yeast Anticancer Drug Screen. Data for the mlh1 rad18 strain (AID 175); details: S. cerevisiae mlh1 rad18 strain growth inhibition; at 50.0 µM; active compounds read high
# Summary of the method: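 Compound-treated yeast growth, normalised to vehicle controls. Strain bears defined DNA repair mutations.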
SMILES,growth inhibition [1],growth inhibition [2],growth inhibition [3],growth inhibition [4],growth inhibition [5],growth inhibition [6]
CCc1c(C)c2n(c1C)C(=O)C=C2N(CC)CC,-11.2%,-18.1%,-38.1%,-6.45%,-2%,-20.6%
CCCCOC(=O)NC(Nc1ccc(S(=O)(=O)Nc2ccc(OC)nn2)cc1)(C(F)(F)F)C(F)(F)F,-8.25%,-1.5%,-10.1%,5%,-9.55%,2.95%
N#CC1=C(c2ccccc2)NNC(c2ccc(Cl)cc2)CC1=O (stereo not given),-18.1%,-1.45%,2.4%,6.8%,-22.6%,36.5%
CSc1nc2nc[nH]c(=O)c2[nH]1,-3.55%,-11.6%,-5.75%,-14.1%,-5.35%,-2.5%
CCCCCCCCCCCCCCCCS(=O)(=O)c1ccc(S(=O)(=O)CS(C)(=O)=O)cc1[N+](=O)[O-],-5.55%,-16.2%,9.85%,0.85%,21.1%,15.3%
Nc1nc2c(ncn2CC2CCOC2=O)c(=O)[nH]1 (stereo not given),-19.1%,-17.9%,-18.7%,4.4%,-5.85%,-14.8%
COC(=O)c1ccc(N=NN(C)COC(C)=O)cc1,27.4%,12%,11.2%,18.5%,10.2%,18.8%
CCOC(=O)c1cc(N)c(C(=O)OCC)cc1N,4.15%,-16.5%,-1.3%,3.6%,8.65%,10.3%
Cn1c(NC(=O)C(=O)NC23CC4CC(CC(C4)C2)C3)nc2ccccc21,-1.9%,-11.4%,-9.7%,5.8%,-7.25%,8.55%
CCCCCCCCCCOC(=O)Nc1cccc(O)c1,29.8%,92.8% (active),95.4% (active),18.9%,96.9% (active),86.5% (active)
CCOC(=O)C1CCC2c3[nH]c4ccccc4c3CCN2C1=O (stereo not given),-25.3%,-39.8%,-8.65%,1.6%,31.1%,-20.9%
NC(CC(F)(F)F)C(=O)O (stereo not given),22.9%,4.2%,16.7%,31.3%,-2.65%,11.9%
Cc1ccc2nccnc2c1,-2.45%,3.9%,-12.2%,5.1%,10.9%,-1.85%
COC(=O)C1OC(O[C@H]2CC[C@]3(C)[C@H]4CC=C5[C@@H]6CC(C)(C)CC[C@]6(C(=O)OC)CC[C@@]5(C)[C@]4(C)CC[C@H]3C2(C)C)C(O)C(O)C1O (stereo not given in full),5.45%,-8.4%,2.05%,5.85%,23.6%,15.1%
Cc1ccc(NC(=O)CCC(NS(=O)(=O)c2ccc(C)cc2)C(=O)O)cc1 (stereo not given),26.4%,17.5%,25.6%,18.6%,-1.1%,42.1%
Cc1cccc(NC(C(=O)O)c2ccccc2)c1 (stereo not given),-13.8%,8.8%,-12.8%,-65.2%,26.1%,5.45%
COc1ccccc1NC(=S)N/N=C(/c1ccccc1)c1ccccn1,-50.9%,22.6%,17.4%,15.1%,20.2%,10.6%
O=C(NCCCN1CC2CCCC2C1)C(c1ccccc1)c1ccccc1 (stereo not given),-22.9%,-2.55%,-41.8%,-5.3%,-10.7%,-24.3%
C=C(CCCC(=C)C(N)=O)C(N)=O,-14.4%,-14.5%,-12.1%,2.55%,-0.85%,-27.4%
O=[N+]([O-])c1ccccc1N=C=S,9.5%,-10.3%,-4.05%,-36%,-9.85%,-17.7%

SMILES,growth inhibition [1],growth inhibition [2],growth inhibition [3],growth inhibition [4],growth inhibition [5],growth inhibition [6]
CCOC(=O)c1c(N)sc2c1C(C(=O)OCC)CC2 (stereo not given),-8.95%,7.1%,-8.05%,-0.8%,14.8%,19.9%
CCCCCc1c(C)nc(N)[nH]c1=O,-3.95%,0.7%,1.2%,-40%,-15.4%,-5.45%
CC(C)(S(=O)(=O)Oc1ccccc1)S(=O)(=O)Oc1ccccc1,1.6%,9.95%,-15.4%,-16.9%,49.8%,16.6%
CCC(/C=N\O)CC,-12.8%,2.6%,11.4%,-4.05%,-3.05%,17.1%
COc1ccc(C=Nc2c(O)ccc3c2CCCC3)cc1OC,9.55%,4.7%,-6.1%,-49.3%,1.95%,14.9%
c1ccc2c(c1)SCCCSCCSCCCS2,-15.2%,-0.65%,8.1%,5.05%,20.6%,2.6%
S=C1CSc2c(ccc3ccccc23)N1,-30.8%,-14.8%,19.2%,4.95%,19.9%,-9.4%
O=C(O)CC(NC(=O)C(CC(=O)OCc1ccccc1)NC(=O)OCc1ccccc1)C(=O)OCc1ccccc1 (stereo not given),44.5%,20.6%,27.4%,24.4%,-5.8%,36.6%
Cc1c2c(cc3c1[nH]c1ccccc13)C(=O)c1ccccc1C2=O,75.5% (active),68.5%,75.8% (active),75.3% (active),68.1%,83.3% (active)
COc1cc(C2c3cc4c(c(OC(=O)c5ccncc5)c3CC3COC(=O)C32)OCO4)cc(OC)c1OC (stereo not given),1.15%,-11.6%,35.8%,15.8%,5.8%,-0.05%
CNc1cc(S(=O)(=O)O)ccc1C,1.45%,-4.45%,-2.6%,3.9%,10.6%,-5.05%
C/C(N=NC(=S)N1CCC(C)CC1)=C1\C=CC=CN1O,97.3% (active),91.5% (active),95.9% (active),87.2% (active),48%,98.3% (active)
COc1ccc(NC(=O)Nc2cc(Cl)ccc2C)c(Cl)c1,0.7%,36%,29.8%,-3.35%,30.4%,29.9%
C=C1C2CC(OC(C)=O)C3(C)C(c4ccoc4)OC(=O)[C@@H](O)[C@]13OC1C[C@H](OC(C)=O)C(C)(C)[C@H](C(O)C(=O)OC)[C@]12C (stereo not given in full),-11.8%,-34.4%,2.4%,3.45%,-8.1%,0.25%
CC(=O)Nc1ccc(/C=N\N=C\c2ccc(NC(C)=O)cc2)cc1,1.95%,13.7%,28.4%,-4.6%,29.9%,28.6%
CC(=O)NCCc1nc(-c2nc(C(=O)NCCC(C)C)cs2)cs1,14.1%,16.6%,-2%,-23.4%,6.8%,5.9%
O=P(O)(c1cc(Cl)cc(Cl)c1)c1cc(Cl)cc(Cl)c1,2.05%,-7.45%,10.2%,-5.1%,-7.1%,-4.5%
Cc1nc(=S)[nH][nH]1,-0.75%,16.9%,6.15%,3.5%,8.15%,1%
O=C(c1ccccc1)C1CCC(C(=O)c2ccccc2)C1=O (stereo not given),15.8%,14.3%,-8%,17.9%,7.3%,-17.2%
O=CNc1ccccc1O,-2.55%,-17.5%,-25%,19.9%,-14.3%,14.9%
